# Laboratory results published in ChEMBL document CHEMBL1961873, “Compounds: GSK PKIS; Assays: Nanosyn kinase panel” (2012).
# Experiments:
# [1] = biological target: Sphingosine kinase 1 (Homo sapiens) (UniProt Q9NYA1); details: at 1 µM;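 also: mean SPHK1 inhibition value reported from the GSK PKIS kinase panel screen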
# [2] = biological target: T1, Sphingosine kinase 2 (Homo sapiens) (UniProt Q9NRA0); details: at 0.1 µM
# T1 sequence (whole entry): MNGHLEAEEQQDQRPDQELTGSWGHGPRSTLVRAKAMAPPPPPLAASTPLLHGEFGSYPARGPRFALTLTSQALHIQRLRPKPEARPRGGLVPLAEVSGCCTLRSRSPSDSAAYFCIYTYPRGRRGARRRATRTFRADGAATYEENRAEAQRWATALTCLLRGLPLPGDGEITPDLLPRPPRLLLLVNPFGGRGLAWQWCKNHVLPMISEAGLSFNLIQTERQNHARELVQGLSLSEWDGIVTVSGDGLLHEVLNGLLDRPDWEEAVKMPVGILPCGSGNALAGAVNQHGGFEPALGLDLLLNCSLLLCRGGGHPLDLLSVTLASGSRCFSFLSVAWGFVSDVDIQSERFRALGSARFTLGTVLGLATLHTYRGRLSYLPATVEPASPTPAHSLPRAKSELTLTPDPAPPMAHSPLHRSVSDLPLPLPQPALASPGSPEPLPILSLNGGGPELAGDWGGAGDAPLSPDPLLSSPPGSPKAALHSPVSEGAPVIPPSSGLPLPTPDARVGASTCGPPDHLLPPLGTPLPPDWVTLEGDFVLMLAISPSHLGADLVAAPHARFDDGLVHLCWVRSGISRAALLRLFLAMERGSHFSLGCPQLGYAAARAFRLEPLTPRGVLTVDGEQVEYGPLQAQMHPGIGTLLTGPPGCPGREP
# [3] = biological target: T1, Sphingosine kinase 2 (Homo sapiens); details: at 1 µM
# [4] = biological target: Casein kinase II subunit alpha (Homo sapiens) (UniProt P68400); details: at 1 µM;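 also: reported value is the mean CK2 inhibition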
# [5] = biological target: T2, Inhibitor of nuclear factor kappa-B kinase subunit alpha (Homo sapiens) (UniProt O15111); details: at 0.1 µM
# T2 sequence (whole entry): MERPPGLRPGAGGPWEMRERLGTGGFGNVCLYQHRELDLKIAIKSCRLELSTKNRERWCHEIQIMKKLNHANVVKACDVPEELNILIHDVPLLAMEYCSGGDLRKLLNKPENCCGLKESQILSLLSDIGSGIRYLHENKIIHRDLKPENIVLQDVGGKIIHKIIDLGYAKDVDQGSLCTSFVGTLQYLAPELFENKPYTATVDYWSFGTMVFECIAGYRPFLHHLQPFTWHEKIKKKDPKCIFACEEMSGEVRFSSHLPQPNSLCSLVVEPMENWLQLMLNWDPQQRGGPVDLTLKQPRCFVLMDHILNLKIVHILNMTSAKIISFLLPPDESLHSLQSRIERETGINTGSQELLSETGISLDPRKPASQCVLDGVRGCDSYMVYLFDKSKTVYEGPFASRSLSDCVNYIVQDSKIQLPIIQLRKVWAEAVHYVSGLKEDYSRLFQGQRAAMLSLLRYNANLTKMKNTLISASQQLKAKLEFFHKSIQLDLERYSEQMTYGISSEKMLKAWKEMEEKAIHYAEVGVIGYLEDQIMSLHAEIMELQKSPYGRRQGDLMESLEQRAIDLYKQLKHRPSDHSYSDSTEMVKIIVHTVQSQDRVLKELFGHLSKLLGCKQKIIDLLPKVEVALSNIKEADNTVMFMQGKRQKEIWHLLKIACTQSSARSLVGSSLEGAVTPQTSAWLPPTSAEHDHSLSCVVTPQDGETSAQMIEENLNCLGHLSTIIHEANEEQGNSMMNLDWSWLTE
# [6] = biological target: T2, Inhibitor of nuclear factor kappa-B kinase subunit alpha (Homo sapiens); details: at 1 µM
# [7] = biological target: T3, Inhibitor of nuclear factor kappa-B kinase subunit beta (Homo sapiens) (UniProt O14920); details: at 0.1 µM
# T3 sequence (whole entry): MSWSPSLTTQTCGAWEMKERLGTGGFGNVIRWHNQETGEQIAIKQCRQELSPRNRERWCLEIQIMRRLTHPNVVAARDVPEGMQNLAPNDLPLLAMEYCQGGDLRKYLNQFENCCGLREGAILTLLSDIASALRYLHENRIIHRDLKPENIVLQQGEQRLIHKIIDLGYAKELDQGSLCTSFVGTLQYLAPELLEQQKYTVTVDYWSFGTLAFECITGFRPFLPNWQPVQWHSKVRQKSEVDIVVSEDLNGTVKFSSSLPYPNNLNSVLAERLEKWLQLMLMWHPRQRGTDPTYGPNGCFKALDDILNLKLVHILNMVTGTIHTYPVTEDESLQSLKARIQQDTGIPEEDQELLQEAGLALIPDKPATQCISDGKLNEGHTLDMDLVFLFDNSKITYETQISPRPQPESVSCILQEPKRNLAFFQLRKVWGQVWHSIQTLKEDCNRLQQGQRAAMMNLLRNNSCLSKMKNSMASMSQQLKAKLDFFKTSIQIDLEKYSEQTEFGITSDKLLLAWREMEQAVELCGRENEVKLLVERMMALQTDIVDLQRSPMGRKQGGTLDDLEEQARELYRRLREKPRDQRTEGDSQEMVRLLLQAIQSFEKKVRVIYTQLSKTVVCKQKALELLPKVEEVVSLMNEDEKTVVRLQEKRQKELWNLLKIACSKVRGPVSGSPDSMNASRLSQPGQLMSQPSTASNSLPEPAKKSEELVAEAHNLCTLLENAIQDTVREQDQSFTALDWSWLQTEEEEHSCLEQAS
# [8] = biological target: T3, Inhibitor of nuclear factor kappa-B kinase subunit beta (Homo sapiens); details: at 1 µM
# [9] = biological target: T4, Inhibitor of nuclear factor kappa-B kinase subunit epsilon (Homo sapiens) (UniProt Q14164); details: at 0.1 µM
# T4 sequence (whole entry): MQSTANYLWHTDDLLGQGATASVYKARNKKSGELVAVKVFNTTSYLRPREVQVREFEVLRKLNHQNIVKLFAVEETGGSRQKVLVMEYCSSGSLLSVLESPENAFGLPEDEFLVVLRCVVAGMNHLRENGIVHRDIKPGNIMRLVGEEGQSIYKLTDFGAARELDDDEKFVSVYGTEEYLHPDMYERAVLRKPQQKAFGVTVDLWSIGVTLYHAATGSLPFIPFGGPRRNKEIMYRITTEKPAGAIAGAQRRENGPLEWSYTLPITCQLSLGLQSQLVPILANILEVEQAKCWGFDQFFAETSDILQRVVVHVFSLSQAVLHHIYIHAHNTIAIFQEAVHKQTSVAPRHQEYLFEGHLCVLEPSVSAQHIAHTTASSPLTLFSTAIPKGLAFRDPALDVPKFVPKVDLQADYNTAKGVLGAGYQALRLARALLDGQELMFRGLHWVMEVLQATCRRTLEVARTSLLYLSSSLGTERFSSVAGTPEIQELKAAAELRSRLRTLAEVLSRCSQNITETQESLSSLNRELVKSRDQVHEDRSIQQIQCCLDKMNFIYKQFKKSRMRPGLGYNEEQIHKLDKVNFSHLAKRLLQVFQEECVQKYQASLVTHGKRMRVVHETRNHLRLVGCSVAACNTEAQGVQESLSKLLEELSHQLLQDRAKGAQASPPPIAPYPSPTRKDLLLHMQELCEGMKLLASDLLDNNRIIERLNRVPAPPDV
# [10] = biological target: T4, Inhibitor of nuclear factor kappa-B kinase subunit epsilon (Homo sapiens); details: at 1 µM
# [11] = biological target: T5, Serine/threonine-protein kinase Nek1 (Homo sapiens) (UniProt Q96PY6); details: at 0.1 µM
# T5 sequence (whole entry): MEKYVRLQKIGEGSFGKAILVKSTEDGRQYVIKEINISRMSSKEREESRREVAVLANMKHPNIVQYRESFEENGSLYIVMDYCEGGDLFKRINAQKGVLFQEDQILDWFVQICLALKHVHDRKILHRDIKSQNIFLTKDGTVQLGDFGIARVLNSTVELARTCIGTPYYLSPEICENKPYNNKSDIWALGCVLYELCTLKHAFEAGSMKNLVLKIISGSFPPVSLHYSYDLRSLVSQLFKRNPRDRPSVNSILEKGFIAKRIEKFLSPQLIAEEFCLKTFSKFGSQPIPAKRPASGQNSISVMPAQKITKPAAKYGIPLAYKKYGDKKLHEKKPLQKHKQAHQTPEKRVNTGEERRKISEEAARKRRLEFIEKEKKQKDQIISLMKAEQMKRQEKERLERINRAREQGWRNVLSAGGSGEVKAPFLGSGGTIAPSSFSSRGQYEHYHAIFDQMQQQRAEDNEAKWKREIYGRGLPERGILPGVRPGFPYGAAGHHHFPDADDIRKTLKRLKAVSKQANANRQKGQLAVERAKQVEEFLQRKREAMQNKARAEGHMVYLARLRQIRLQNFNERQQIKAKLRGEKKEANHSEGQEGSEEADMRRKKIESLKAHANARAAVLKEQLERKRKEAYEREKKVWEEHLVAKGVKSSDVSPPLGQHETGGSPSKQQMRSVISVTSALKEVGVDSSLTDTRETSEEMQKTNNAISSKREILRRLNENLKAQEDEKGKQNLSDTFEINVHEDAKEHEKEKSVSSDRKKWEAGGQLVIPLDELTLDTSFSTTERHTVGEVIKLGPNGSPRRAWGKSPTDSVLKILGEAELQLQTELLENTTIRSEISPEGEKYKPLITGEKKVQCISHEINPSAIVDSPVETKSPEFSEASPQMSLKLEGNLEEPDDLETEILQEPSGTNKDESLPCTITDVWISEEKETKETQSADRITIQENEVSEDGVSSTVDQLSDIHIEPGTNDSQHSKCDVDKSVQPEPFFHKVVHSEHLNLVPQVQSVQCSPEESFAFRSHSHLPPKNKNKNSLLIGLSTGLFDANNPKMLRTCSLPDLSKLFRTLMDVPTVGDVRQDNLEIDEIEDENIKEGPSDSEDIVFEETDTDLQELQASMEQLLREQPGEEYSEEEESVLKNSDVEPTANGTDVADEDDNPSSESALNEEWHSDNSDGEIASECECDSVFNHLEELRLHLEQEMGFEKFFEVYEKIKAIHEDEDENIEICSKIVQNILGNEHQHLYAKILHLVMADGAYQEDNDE
# [12] = biological target: T5, Serine/threonine-protein kinase Nek1 (Homo sapiens); details: at 1 µM
# [13] = biological target: T6, Serine/threonine-protein kinase Nek2 (Homo sapiens) (UniProt P51955); details: at 0.1 µM
# T6 sequence (whole entry): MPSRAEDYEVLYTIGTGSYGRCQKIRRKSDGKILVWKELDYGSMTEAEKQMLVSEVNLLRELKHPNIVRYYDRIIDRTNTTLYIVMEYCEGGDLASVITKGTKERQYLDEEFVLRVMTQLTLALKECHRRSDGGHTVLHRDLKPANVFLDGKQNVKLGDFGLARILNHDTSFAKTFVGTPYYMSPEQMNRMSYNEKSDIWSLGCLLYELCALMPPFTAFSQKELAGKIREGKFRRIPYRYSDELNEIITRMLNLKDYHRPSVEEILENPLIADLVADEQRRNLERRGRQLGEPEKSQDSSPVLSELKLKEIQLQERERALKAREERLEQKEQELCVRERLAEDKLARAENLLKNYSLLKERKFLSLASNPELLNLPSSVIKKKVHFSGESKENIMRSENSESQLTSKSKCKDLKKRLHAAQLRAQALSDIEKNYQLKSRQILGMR
# [14] = biological target: T6, Serine/threonine-protein kinase Nek2 (Homo sapiens); details: at 1 µM
# [15] = biological target: Serine/threonine-protein kinase Nek6 (Homo sapiens) (UniProt Q9HC98); details: at 0.1 µM
# [16] = biological target: Serine/threonine-protein kinase Nek6 (Homo sapiens) (UniProt Q9HC98); details: at 1 µM
# [17] = biological target: Serine/threonine-protein kinase Nek7 (Homo sapiens) (UniProt Q8TDX7); details: at 0.1 µM
# [18] = biological target: Serine/threonine-protein kinase Nek7 (Homo sapiens) (UniProt Q8TDX7); details: at 1 µM
# [19] = biological target: T7, Serine/threonine-protein kinase Nek9 (Homo sapiens) (UniProt Q8TD19); details: at 0.1 µM;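 also: reported value is the mean percent inhibition of NEK9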
# T7 sequence (whole entry): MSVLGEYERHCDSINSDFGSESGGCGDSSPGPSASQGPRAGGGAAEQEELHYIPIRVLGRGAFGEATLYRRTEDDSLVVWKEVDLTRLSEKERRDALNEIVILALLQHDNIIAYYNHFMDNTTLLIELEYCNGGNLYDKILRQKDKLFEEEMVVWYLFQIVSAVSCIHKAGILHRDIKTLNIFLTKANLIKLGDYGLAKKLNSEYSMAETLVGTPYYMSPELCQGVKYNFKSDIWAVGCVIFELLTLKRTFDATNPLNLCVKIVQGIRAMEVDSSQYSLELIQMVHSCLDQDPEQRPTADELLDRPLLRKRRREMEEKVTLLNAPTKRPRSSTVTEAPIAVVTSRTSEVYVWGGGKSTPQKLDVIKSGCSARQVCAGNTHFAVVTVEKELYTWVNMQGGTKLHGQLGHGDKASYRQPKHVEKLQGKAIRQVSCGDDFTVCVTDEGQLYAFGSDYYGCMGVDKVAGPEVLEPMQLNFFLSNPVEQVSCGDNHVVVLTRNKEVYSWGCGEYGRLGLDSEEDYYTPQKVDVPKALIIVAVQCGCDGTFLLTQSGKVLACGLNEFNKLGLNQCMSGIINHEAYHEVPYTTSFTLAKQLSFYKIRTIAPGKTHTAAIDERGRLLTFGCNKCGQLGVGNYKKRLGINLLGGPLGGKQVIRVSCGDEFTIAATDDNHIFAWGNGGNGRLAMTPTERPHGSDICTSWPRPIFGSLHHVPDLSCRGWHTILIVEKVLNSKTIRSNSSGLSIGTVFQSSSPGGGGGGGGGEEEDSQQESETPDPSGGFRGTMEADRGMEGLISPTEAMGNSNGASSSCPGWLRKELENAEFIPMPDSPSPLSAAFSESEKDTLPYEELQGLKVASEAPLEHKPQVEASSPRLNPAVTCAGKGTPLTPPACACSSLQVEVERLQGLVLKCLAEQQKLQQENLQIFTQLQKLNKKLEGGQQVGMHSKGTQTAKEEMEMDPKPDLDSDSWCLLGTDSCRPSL
# Sequence of Serine/threonine-protein kinase Nek7 (Homo sapiens) (Q8TDX7 whole entry, looked up): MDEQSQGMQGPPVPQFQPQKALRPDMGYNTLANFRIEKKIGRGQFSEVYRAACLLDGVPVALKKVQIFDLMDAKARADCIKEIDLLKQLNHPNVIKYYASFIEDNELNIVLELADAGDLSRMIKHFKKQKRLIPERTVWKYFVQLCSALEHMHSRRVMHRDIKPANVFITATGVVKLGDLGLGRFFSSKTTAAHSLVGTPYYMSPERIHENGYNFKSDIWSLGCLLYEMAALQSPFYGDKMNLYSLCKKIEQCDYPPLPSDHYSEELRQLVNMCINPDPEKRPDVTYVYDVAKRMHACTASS
# Sequence of Serine/threonine-protein kinase Nek6 (Homo sapiens) (Q9HC98 whole entry): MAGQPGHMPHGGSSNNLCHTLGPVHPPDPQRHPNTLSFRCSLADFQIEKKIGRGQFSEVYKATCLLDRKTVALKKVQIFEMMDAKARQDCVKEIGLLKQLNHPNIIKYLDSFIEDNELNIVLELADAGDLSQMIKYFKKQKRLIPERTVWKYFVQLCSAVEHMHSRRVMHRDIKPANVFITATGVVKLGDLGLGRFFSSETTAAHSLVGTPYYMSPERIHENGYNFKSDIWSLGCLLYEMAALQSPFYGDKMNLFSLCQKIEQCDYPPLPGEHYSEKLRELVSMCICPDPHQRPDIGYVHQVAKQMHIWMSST
# Sequence of Sphingosine kinase 1 (Homo sapiens) (Q9NYA1 whole entry): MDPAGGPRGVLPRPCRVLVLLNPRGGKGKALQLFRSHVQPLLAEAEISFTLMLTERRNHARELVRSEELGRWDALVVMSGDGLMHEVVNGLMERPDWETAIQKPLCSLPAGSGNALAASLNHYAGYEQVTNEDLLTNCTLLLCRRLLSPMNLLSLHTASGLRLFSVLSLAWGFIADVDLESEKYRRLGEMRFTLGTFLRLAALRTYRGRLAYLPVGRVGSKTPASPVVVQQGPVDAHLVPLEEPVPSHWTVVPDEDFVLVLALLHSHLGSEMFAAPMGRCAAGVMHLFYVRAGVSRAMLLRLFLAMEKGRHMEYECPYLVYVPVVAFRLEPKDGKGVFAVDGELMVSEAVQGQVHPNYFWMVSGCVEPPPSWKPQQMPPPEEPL
# Sequence of Casein kinase II subunit alpha (Homo sapiens) (P68400 whole entry, looked up): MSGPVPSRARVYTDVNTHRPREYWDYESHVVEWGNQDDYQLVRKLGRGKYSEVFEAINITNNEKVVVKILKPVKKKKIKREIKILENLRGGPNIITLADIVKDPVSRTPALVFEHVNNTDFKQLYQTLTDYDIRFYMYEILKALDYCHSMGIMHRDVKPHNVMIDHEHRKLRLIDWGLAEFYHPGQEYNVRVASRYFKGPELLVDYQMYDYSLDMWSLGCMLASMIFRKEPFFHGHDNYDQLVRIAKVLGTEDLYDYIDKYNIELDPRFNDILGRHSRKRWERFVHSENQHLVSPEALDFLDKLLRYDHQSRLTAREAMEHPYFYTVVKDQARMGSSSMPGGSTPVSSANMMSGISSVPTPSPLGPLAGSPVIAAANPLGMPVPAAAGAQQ
smiles,measurement,setting,value
N#Cc1ccc(Oc2nccc(-c3c(-c4ccc(F)cc4)ncn3C3CCNCC3)n2)cc1,inhibition,[1],0.37%
same,inhibition,[2],-1.27%
same,inhibition,[3],-0.57%
same,inhibition,[4],4.89%
same,inhibition,[5],11.3%
same,inhibition,[6],4.73%
same,inhibition,[7],8.59%
same,inhibition,[8],5.99%
same,inhibition,[9],9.95%
same,inhibition,[10],5.32%
same,inhibition,[11],2.19%
same,inhibition,[12],2.49%
same,inhibition,[13],4.13%
same,inhibition,[14],4.63%
same,inhibition,[15],3.13%
same,inhibition,[16],3.68%
same,inhibition,[17],3.62%
same,inhibition,[18],6.16%
same,inhibition,[19],9.06%
